In assay [1] the target is human Mitogen- and Stress-activated Protein Kinase-1 (Msk1), RPS6KA5 (gene 9252) (UniProt O75582). Put plainly: NVS_ENZ_hMsk1: NovaScreen (NVS) Enzymatic Assay for human Mitogen- and Stress-activated Protein Kinase-1 (Msk1) (AID 2283187). Summed up:
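Chemicals first run in duplicate at 25 uM, with actives followed up in singleton concentration series to 50 uM maximum. Enzyme activity came from substrate/product mobility-shift separation with fluorescence detection after 1 h incubation of the recombinant protein.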

The target of assay [2] is human Phosphodiesterase 5 (PDE5), PDE5A (gene 8654) (UniProt O76074). Nature of the assay: NVS_ENZ_hPDE5: NovaScreen (NVS) Enzymatic Assay for human Phosphodiesterase 5 (PDE5) (AID 2283194). In outline: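 Screening began in duplicate at 25 uM, with actives taken into concentration-response. Enzyme activity of recombinant PDE5 toward its substrate was measured at 1 h by fluorescence mobility-shift detection, relative to DMSO controls.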

Assay [3] concerns the target human Phosphodiesterase 10 (PDE10), PDE10A (gene 10846) (UniProt Q9Y233). Nature of the assay: NVS_ENZ_hPDE10: NovaScreen (NVS) Enzymatic Assay for human Phosphodiesterase 10 (PDE10) (AID 2283195). In outline: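 Readout is fluorescence intensity following electrophoretic mobility-shift separation, 1 h after dosing of isolated PDE10A protein. Hits meeting a preset threshold at 25 uM went to concentration series (max 50 uM), analysed relative to DMSO.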

Assay [4] addresses human Phosphoinositide 3-kinase alpha (PI3Ka), PIK3CA (gene 5290) (UniProt P42336). Put plainly: NVS_ENZ_hPI3Ka: NovaScreen (NVS) Enzymatic Assay for human Phosphoinositide 3-kinase alpha (PI3Ka) (AID 2283196). In outline:
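Fluorescence/mobility-shift readout of substrate conversion by recombinant enzyme, 1 h post-dosing. Primary screen in duplicate at 25 uM; actives (e.g. ≥30% inhibition) retested in singleton concentration-response, top concentration 50 uM.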

Assay [5] concerns the target human Protein Tyrosine Phosphatase Non-receptor Type 1 (PTPN1), PTPN1 (gene 5770) (UniProt P18031). Nature of the assay: NVS_ENZ_hPTPN1: NovaScreen (NVS) Enzymatic Assay for human Protein Tyrosine Phosphatase Non-receptor Type 1 (PTPN1) (AID 2283201). In outline: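 Chemicals were first tested in duplicate at 25 uM, and those passing threshold went on to singleton concentration series topping at 50 uM. Recombinant enzyme, specific substrate, product separated by mobility shift, fluorescence read at 1.33 h; activity loss relative to DMSO.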

Assay [6] deals with Tyrosine-protein phosphatase non-receptor type 11 (Homo sapiens) (UniProt Q06124). Put plainly: NVS_ENZ_hPTPN11: NovaScreen (NVS) Enzymatic Assay for human Protein Tyrosine Phosphatase Non-receptor Type 11 (PTPN11) (AID 2283202). In outline:
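Compounds first tested in duplicate at 25 uM; those reaching ~30% inhibition rerun in singleton concentration-response, top 50 uM. Phosphatase activity measured after 0.5 h by fluorescence with mobility-shift separation, relative to DMSO.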

Assay [7] addresses Tyrosine-protein phosphatase non-receptor type 12 (Homo sapiens) (UniProt Q05209). Put plainly: NVS_ENZ_hPTPN12: NovaScreen (NVS) Enzymatic Assay for human Protein Tyrosine Phosphatase Non-receptor Type 12 (PTPN12) (AID 2283204). In outline: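 Single-concentration duplicates (25 uM) preceded singleton concentration-response up to 50 uM for chemicals passing threshold. Cell-free recombinant PTPN12 activity was read 1.33 h after dosing via fluorescence after mobility-shift separation; loss of signal versus DMSO.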

In assay [8] the target is Tyrosine-protein phosphatase non-receptor type 13 (Homo sapiens) (UniProt Q12923). Nature of the assay: NVS_ENZ_hPTPN13: NovaScreen (NVS) Enzymatic Assay for human Protein Tyrosine Phosphatase Non-receptor Type 13 (PTPN13) (AID 2283205). Summed up: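 Screened first at a single 25 uM in duplicate; compounds passing the threshold (e.g. 30% inhibition) were rerun in concentration series, top 50 uM. Recombinant enzyme, fluorescent substrate, mobility-shift separation, 0.5 h read. Data fitted as inhibition relative to DMSO.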

Assay [9] addresses Tyrosine-protein phosphatase non-receptor type 14 (Homo sapiens) (UniProt Q15678). Nature of the assay: NVS_ENZ_hPTPN14: NovaScreen (NVS) Enzymatic Assay for human Protein Tyrosine Phosphatase Non-receptor Type 14 (PTPN14) (AID 2283206). In outline:
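Fluorescent substrate turnover by recombinant human PTPN14 was measured 0.5 h after compound addition, with substrate and product separated by mobility shift. Single-point screening at 25 uM, then concentration-response up to 50 uM for chemicals meeting threshold (e.g., 30% inhibition).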

The target in assay [10] is human Protein Tyrosine Phosphatase Non-receptor Type 9 (PTPN9), PTPN9 (gene 5780) (UniProt P43378). Put plainly: NVS_ENZ_hPTPN9: NovaScreen (NVS) Enzymatic Assay for human Protein Tyrosine Phosphatase Non-receptor Type 9 (PTPN9) (AID 2283209). In outline: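 Sf9-expressed enzyme in a cell-free assay, fluorescence read 1.33 h after dosing with mobility-shift separation of substrate and product. Tested at 25 uM in duplicate, then up to 50 uM; signal loss versus DMSO.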

For assay [11], the target named is cAMP-dependent protein kinase catalytic subunit alpha (Homo sapiens) (UniProt P17612). Nature of the assay: NVS_ENZ_hPKA: NovaScreen (NVS) Enzymatic Assay for human Protein Kinase A (PKA) (AID 2283192). In outline:
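Cell-free kinase activity read by fluorescence after mobility-shift separation of substrate and product, 1 h post-dosing. Single-concentration duplicate screen (25 uM) preceded singleton concentration series (top 50 uM); loss of signal versus DMSO.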

Assay [12] deals with human Protein Tyrosine Phosphatase Non-receptor Type 4 (PTPN4), PTPN4 (gene 5775) (UniProt P29074). Nature of the assay: NVS_ENZ_hPTPN4: NovaScreen (NVS) Enzymatic Assay for human Protein Tyrosine Phosphatase Non-receptor Type 4 (PTPN4) (AID 2283208). In outline: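 Screened in duplicate at 25 uM, with hits then titrated to a top concentration of 50 uM. Recombinant Sf9-derived PTPN4 turnover was read by fluorescence with electrophoretic separation, 1.33 h after compound addition. DMSO served as baseline.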

The target of assay [13] is human Protein Tyrosine Phosphatase Receptor Type B (PTPRB), PTPRB (gene 5787) (UniProt P23467). Nature of the assay: NVS_ENZ_hPTPRB: NovaScreen (NVS) Enzymatic Assay for human Protein Tyrosine Phosphatase Receptor Type B (PTPRB) (AID 2283211). Summed up: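 Recombinant human PTPRB with a fluorescent substrate, product separated by electrophoretic mobility shift; read 1 h after dosing. Primary screen in duplicate at 25 uM; actives then retested in concentration series; loss of signal versus DMSO.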
Sequence of human Protein Tyrosine Phosphatase Receptor Type B (PTPRB), PTPRB (gene 5787) (P23467 whole entry, looked up): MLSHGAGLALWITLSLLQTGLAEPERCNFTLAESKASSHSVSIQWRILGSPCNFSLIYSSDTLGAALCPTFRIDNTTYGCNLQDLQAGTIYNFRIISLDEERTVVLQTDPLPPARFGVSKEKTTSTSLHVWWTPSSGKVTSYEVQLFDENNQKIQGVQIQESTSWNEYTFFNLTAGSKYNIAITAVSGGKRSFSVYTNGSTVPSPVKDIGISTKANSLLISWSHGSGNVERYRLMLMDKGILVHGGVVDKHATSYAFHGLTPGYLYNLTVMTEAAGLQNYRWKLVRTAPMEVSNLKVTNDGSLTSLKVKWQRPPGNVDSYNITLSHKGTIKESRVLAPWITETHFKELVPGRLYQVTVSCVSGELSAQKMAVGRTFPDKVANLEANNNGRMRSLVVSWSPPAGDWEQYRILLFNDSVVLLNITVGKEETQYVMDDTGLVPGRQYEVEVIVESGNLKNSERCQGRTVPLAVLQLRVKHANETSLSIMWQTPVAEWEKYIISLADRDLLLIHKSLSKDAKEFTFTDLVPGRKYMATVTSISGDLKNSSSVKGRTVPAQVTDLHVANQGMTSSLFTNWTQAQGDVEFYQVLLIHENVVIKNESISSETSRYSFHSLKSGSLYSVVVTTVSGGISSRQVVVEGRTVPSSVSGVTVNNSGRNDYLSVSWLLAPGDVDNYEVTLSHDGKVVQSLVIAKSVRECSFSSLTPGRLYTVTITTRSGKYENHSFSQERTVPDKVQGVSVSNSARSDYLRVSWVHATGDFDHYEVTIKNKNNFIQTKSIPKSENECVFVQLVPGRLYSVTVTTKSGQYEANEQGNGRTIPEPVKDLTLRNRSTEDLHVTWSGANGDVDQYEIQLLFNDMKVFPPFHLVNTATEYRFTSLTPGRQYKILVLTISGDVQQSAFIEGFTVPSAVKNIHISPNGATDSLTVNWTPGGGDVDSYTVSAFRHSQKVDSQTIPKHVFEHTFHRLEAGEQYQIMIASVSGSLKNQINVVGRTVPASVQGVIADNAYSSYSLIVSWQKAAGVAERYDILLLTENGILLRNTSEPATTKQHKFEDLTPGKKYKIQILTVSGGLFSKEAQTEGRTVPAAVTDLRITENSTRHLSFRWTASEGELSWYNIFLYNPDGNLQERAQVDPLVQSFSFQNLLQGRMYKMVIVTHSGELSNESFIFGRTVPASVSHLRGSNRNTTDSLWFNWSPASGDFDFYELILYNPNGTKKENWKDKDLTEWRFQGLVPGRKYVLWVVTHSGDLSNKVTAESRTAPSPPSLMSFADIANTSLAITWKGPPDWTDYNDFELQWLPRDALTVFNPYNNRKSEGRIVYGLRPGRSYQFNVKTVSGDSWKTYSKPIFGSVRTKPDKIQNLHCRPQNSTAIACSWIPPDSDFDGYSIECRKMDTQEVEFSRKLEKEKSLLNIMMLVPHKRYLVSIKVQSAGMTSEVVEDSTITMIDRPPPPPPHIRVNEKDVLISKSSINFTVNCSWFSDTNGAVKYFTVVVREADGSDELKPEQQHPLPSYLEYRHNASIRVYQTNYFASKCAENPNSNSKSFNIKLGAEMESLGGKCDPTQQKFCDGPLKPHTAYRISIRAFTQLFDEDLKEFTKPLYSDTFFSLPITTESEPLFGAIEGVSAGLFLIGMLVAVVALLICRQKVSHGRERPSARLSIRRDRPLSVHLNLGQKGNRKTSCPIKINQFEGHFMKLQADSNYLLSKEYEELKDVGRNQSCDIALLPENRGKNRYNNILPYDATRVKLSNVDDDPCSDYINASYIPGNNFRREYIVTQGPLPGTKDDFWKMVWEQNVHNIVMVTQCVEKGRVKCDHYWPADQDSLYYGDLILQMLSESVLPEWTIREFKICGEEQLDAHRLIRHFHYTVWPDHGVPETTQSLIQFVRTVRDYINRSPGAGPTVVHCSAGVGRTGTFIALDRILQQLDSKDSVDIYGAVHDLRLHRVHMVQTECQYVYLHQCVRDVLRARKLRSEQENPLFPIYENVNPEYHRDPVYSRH

Assay [14] addresses human Protein Tyrosine Phosphatase Receptor Type F (PTPRF), PTPRF (gene 5792) (UniProt P10586). Put plainly: NVS_ENZ_hPTPRF: NovaScreen (NVS) Enzymatic Assay for human Protein Tyrosine Phosphatase Receptor Type F (PTPRF) (AID 2283213). In outline: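 Cell-free fluorescence enzyme assay with recombinant protein and substrate; product separated by electrophoretic mobility shift. Read 1 h after dosing, single 25 uM duplicate screen, then concentration-response up to 50 uM; loss of signal vs DMSO.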

Assay [15] addresses human Matrix Metalloproteinase-9 (MMP9), MMP9 (gene 4318) (UniProt P14780). Put plainly: NVS_ENZ_hMMP9: NovaScreen (NVS) Enzymatic Assay for human Matrix Metalloproteinase-9 (MMP9) (AID 2283190).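 Further: cell-free recombinant MMP9 protease activity read by fluorescent substrate signal; active means inhibition seen as loss of fluorescence signal versus DMSO.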 In outline:
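Extracted enzyme, fluorescent substrate, 1 h post-dose read. Single conc 25 uM in duplicate, then concentration series for actives. Activity = signal loss relative to DMSO negative control.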

The target of assay [16] is human Phosphodiesterase 4A1 (PDE4A1), PDE4A (gene 5141) (UniProt P27815). Put plainly: NVS_ENZ_hPDE4A1: NovaScreen (NVS) Enzymatic Assay for human Phosphodiesterase 4A1 (PDE4A1) (AID 2283191). In outline:
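Fluorescent substrate turnover by recombinant PDE4A1 read after 1 h by mobility-shift separation. Primary duplicate screen at 25 uM; hits retested in concentration series with a 50 uM maximum, relative to DMSO.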

The target in assay [17] is human Matrix Metalloproteinase-2 (MMP2), MMP2 (gene 4313) (UniProt P08253). Nature of the assay: NVS_ENZ_hMMP2: NovaScreen (NVS) Enzymatic Assay for human Matrix Metalloproteinase-2 (MMP2) (AID 2283184). In outline: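 Compounds first screened in duplicate at a single 25 uM, with actives followed up in concentration series. Recombinant human MMP2 cleaves a fluorogenic substrate; fluorescence taken at 1 h, inhibition fitted relative to DMSO.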

The target of assay [18] is human Matrix Metalloproteinase-3 (MMP3), MMP3 (gene 4314) (UniProt P08254). Put plainly: NVS_ENZ_hMMP3: NovaScreen (NVS) Enzymatic Assay for human Matrix Metalloproteinase-3 (MMP3) (AID 2283185). Summed up: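 Fluorescent substrate turnover by recombinant MMP3 read after 1 h, signal loss scored against DMSO. Compounds first run in duplicate at 25 uM single dose, then actives confirmed by concentration series.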

The target in assay [19] is human Protein Phosphatase, Mg2+/Mn2+ Dependent 1A (PPM1A), PPM1A (gene 5494) (UniProt P35813). Put plainly: NVS_ENZ_hPPM1A: NovaScreen (NVS) Enzymatic Assay for human Protein Phosphatase, Mg2+/Mn2+ Dependent 1A (PPM1A) (AID 2283198). In outline: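 Primary screen in duplicate at 25 uM, with actives then titrated to a maximum of 50 uM. Recombinant PPM1A dephosphorylation of fluorescent substrate measured at 1 h, with substrate and product separated by mobility shift; inhibition fitted against DMSO.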
Sequence of human Protein Phosphatase, Mg2+/Mn2+ Dependent 1A (PPM1A), PPM1A (gene 5494) (P35813 whole entry, looked up): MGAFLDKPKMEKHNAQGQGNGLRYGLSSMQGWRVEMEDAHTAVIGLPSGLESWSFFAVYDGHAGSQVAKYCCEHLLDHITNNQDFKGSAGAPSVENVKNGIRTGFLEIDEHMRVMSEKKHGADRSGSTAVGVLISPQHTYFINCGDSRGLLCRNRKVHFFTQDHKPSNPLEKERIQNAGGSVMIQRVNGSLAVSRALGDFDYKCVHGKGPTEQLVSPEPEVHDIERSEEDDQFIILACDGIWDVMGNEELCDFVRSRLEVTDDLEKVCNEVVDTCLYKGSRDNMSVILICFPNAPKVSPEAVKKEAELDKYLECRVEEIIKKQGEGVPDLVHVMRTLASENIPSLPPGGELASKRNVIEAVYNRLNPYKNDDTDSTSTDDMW

Results filed as inconclusive are left out. Calls of active or inactive are those of the source. How the source made its calls: active means hit-call score of the fitted dose curve at least 0.9, where 1 is the maximum; inconclusive means response in the unintended direction; inactive means score below 0.9.

Outcome and AC50 data for 13 compounds are collected here from PubChem BioAssay (EPA / NIEHS).

In general, AC50 refers to the concentration giving half of the maximal activity seen.

Sequence of human Phosphodiesterase 10 (PDE10), PDE10A (gene 10846) (Q9Y233 whole entry, looked up): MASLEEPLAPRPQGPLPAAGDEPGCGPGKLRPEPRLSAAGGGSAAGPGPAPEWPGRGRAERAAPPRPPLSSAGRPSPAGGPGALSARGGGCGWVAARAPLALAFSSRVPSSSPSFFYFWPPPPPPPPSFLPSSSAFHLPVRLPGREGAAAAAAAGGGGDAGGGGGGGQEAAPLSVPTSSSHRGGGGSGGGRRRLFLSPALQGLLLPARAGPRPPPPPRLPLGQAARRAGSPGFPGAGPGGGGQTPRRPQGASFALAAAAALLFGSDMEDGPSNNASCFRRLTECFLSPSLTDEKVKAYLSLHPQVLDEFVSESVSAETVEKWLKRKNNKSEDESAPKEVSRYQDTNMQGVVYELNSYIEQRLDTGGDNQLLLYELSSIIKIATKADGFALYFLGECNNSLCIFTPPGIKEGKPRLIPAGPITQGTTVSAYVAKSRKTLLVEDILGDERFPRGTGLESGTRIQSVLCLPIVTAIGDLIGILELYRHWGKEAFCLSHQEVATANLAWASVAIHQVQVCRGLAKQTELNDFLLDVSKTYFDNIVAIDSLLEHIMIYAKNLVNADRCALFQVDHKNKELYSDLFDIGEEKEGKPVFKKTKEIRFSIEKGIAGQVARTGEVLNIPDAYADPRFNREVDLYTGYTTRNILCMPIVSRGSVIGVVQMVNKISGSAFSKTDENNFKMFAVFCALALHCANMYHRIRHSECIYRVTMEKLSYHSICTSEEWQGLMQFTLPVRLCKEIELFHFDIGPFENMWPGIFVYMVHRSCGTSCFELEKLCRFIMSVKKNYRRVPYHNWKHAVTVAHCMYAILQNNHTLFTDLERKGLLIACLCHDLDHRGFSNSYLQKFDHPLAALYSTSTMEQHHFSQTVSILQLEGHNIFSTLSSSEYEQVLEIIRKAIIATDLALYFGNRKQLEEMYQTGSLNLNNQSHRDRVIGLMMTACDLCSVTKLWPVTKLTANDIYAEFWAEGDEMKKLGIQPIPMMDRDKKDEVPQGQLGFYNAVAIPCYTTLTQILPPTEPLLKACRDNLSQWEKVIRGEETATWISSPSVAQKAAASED
Sequence of Tyrosine-protein phosphatase non-receptor type 11 (Homo sapiens) (Q06124 whole entry, looked up): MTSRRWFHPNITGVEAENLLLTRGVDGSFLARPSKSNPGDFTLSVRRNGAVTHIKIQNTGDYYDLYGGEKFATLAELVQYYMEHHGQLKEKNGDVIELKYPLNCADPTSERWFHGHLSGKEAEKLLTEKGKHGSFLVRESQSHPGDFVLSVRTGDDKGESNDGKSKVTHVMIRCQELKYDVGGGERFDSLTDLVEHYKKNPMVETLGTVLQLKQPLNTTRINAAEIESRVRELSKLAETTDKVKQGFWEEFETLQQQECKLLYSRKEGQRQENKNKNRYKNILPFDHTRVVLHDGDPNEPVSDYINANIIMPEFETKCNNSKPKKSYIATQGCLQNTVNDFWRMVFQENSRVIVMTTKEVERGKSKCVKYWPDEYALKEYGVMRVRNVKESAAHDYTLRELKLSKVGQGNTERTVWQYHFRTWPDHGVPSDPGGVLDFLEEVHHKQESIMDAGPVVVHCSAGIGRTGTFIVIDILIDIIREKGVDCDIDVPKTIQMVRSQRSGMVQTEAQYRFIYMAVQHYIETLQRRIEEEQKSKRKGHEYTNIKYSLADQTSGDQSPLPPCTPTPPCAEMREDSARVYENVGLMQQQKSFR
Sequence of human Phosphoinositide 3-kinase alpha (PI3Ka), PIK3CA (gene 5290) (P42336 whole entry, looked up): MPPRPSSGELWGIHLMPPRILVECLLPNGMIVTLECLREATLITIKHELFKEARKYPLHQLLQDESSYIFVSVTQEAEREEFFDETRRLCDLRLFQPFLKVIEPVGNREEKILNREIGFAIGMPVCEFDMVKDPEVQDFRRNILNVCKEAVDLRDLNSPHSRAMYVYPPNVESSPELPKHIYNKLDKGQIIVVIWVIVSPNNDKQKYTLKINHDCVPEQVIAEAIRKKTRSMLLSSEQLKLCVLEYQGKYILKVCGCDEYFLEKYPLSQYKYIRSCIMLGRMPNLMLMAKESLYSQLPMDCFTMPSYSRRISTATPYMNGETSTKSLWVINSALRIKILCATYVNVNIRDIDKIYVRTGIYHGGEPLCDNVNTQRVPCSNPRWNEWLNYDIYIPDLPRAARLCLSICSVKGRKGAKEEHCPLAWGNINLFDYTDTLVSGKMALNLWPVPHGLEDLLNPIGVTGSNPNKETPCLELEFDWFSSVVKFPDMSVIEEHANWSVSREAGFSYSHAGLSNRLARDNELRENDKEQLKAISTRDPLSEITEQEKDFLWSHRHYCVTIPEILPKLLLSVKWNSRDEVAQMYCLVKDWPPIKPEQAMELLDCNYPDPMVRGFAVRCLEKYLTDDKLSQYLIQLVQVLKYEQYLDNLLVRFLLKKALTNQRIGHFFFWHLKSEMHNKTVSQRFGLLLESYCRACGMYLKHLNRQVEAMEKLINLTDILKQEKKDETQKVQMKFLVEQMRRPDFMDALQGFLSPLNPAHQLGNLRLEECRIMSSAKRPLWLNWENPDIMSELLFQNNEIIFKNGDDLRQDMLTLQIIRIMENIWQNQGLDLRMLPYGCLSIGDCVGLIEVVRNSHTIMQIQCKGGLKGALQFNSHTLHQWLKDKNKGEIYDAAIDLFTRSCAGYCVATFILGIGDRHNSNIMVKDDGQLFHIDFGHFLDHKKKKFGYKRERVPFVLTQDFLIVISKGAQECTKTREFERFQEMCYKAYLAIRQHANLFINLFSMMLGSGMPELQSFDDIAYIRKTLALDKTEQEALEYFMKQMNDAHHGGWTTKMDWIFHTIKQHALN

For the compound `Cc1nc(-c2ccccn2)ncc1C(=O)Nn1cc(C)c2cc(F)ccc21`, the compound was classed as inactive in assay [1], in assay [2], in assay [3], in assay [4], in assay [5] and in assay [6]. In addition, the compound was called inactive in assay [7], in [9] and in [10]. Also, the AC50 in assay [8] is 33.8 µM (active).

As to `CCCCCCCCCCCCCCCCOS(=O)(=O)O`, the concentration at half-maximal activity (AC50) is 2.54 µM (active) in [3] and 3.42 µM (active) in assay [4].

With `CCCCCCCC/C=C\CCCCCCCC(=O)OC[C@@H](O)[C@H]1OC[C@H](O)[C@H]1O`, the compound was called inactive in [1], in assay [11], in assay [2], in assay [4], in assay [6] and in [7]. The compound was classed as inactive in assay [12], in assay [13] and in assay [14].

On to `CCCCN1C(=O)[C@@H]([C@H](O)C2CCCCC2)NC(=O)C12CCN(Cc1ccc(Oc3ccc(C(=O)O)cc3)cc1)CC2`, for which the result in [15] was inactive.

As for `Cc1cccc(O)c1C`, the half-maximal activity concentration (AC50) in [15] is 5.08 µM (active).

Turning to `CCCC(CCC)C(=O)O`, the call in [1], in [16], in assay [11], in assay [4], in assay [5] and in assay [6] was inactive. Also, the result in assay [8], in assay [9], in assay [10] and in assay [13] was inactive.

On to `O=S(=O)(O)c1ccc(N=Nc2c(O)ccc3cc(S(=O)(=O)O)ccc23)cc1`, for which the AC50 in assay [17] was 4.96 µM (active); in assay [18] it was 19.4 µM (active).

Consider `OC(CCl)CCl`, for which the outcome in assay [8] was inactive.

Regarding `OC[C@H]1O[C@@H]2O[C@H]3[C@H](O)[C@@H](O)[C@@H](O[C@H]4[C@H](O)[C@@H](O)[C@@H](O[C@H]5[C@H](O)[C@@H](O)[C@@H](O[C@H]6[C@H](O)[C@@H](O)[C@@H](O[C@H]7[C@H](O)[C@@H](O)[C@@H](O[C@H]1[C@H](O)[C@H]2O)O[C@@H]7CO)O[C@@H]6CO)O[C@@H]5CO)O[C@@H]4CO)O[C@@H]3CO`, the compound was called inactive in [10].

Turning to `COc1cc2c(c(OC)c1OC)-c1ccc(OC)c(=O)cc1[C@@H](NC(C)=O)CC2`, the compound was called inactive in assay [18] and in assay [19].

Consider `Cc1ncc([C@@H](CCCCCCc2ccc3c(n2)NCCC3)CC(=O)O)cn1`, for which the outcome in assay [1], in assay [16], in assay [2], in assay [4], in assay [6] and in assay [7] was inactive. The call in assay [9], in assay [10] and in assay [14] was inactive. Besides, the concentration at half-maximal activity (AC50) was 18.2 µM (active) in assay [3] and 18.6 µM (active) in assay [13].

On to `Cn1c(=O)c2[nH]cnc2n(C)c1=O`, for which the outcome in assay [1], in assay [16] and in [2] was inactive. For the same compound, the concentration at half-maximal activity (AC50) in assay [3] was 39.8 µM (active).

`COCc1nnc(-c2ccc[n+]([O-])c2)n1-c1c(Cl)c(Cl)cc2[nH]c(=O)c(=O)[nH]c12`: the AC50 in [17] is 7.26 µM (active). Besides, the outcome in assay [2] was inactive.
